Assay results published in PubChem BioAssay (Tox21).
Inconclusive results are not listed. Unmarked numbers belong to inactive results. Calls come from the whole dose curve.

test: cAMP Responsive Elements (CRE) small molecule agonists, cell-based qHTS assay (AID 1963590); details: CRE-bla HEK293T, beta-lactamase FRET ratio, 3 h; series mostly up to 92.4 µM; activation: at the top concentration
Description: U.S. Tox21 Program National Center for Advancing Translational Sciences [NCATS] Division of Preclinical Innovation [DPI] U.S. Environmental Protection Agency [EPA] National Institutes of Environmental Health Sciences [NIEHS] National Toxicology Program [NTP] U.S. Food and Drug Administration [FDA] Tox21 Assay Overview: CREB (cyclic-AMP Responsive Element Binding Protein) is a cellular transcription factor. It binds to certain DNA sequences called cAMP Responsive Elements (CRE) and regulates the transcription of the genes. […] This cell line can be used to find agonists/antagonists of the cyclic AMP signaling pathway. The activation of the report gene under culture conditions can be detected by fluorescence intensity. This cell line has been used to screen the Tox21 10K compound library to identify agonists that induce oxidative stress.
Tox21 Assay Protocol Summary: CRE-bla Hek 293T cells were suspended in assay medium (DMEM containing 10% dialyzed FBS, 0.1 mM NEAA, 1 mM sodium pyruvate and 25 mM HEPES) and dispensed at 2,000 cells/5 uL /well into 1536-well black wall/clear bottom plates using a Multidrop Combi (ThermoFisher Scientific, Waltham, MA) dispenser. After the assay plates were incubated at 37 C/5% CO2 for 18 hrs, 23 nL of compounds dissolved in DMSO, positive controls or DMSO only was transferred to the assay plate by a pintool workstation (Kalypsys, San Diego, CA). After the plates were incubated at 37 C/5% CO2 for 3 hrs, 1 uL of LiveBLAzer B/G FRET substrate (Invitrogen, Carlsbad, CA) was added to each well using Bioraptr Flying Reagent Dispenser (FRD, Aurora Discovery, San Diego, CA). The plates were incubated at room temperature for 2 h.
% is set by controls: 0 for no effect and ±100 for the full control effect.

SMILES	activation
COC(=O)C(C)O (stereo not given)	-0.328%
CC(C)C(=O)Nc1cccc(C(F)(F)F)c1	0.73% [at 42.5 µM]
CO[Si](CCC1CCC2OC2C1)(OC)OC (stereo not given)	0.381%
CCOC(=O)c1ccc(I)cc1	4.16%
NC[C@H]1O[C@H](O[C@H]2[C@H](O[C@@H]3O[C@H](CO)[C@@H](O)[C@H]3O)C(O)[C@H](N)C[C@@H]2N)[C@H](N)[C@@H](O)[C@@H]1O (stereo not given in full)	4.47% [at 8.39 µM]
CCOC(=O)c1cccnc1	-0.611% [at 42.5 µM]
CCOC(=O)C1=NOC(c2ccccc2)(c2ccccc2)C1	1.49%
CC(C)Cc1ccc(C(C)C(=O)OCc2ccccn2)cc1 (stereo not given)	7.66% [at 42.5 µM]
C#CC(C)(CC)OC(=O)c1ccccc1C(=O)O (stereo not given)	0.0319% [at 42.5 µM]
COc1ccc(N)c([N+](=O)[O-])c1	-1.04%
CCOC(=O)C1=NN(c2ccc(Cl)cc2Cl)C(C)(C(=O)OCC)C1 (stereo not given)	7.06%
C=C(C)C(=O)OCCN(C)C	-0.006%
Cc1cnc(C)c(C)n1	-1.36%
C=CCn1c(=O)n([C@@H]2O[C@H](CO)[C@@H](O)[C@H]2O)c2nc(N)[nH]c(=O)c21	-1.43% [at 42.5 µM]
CCCCOCCOC(=O)CCCCCCCCC(=O)OCCOCCCC	-3.35%
C/C(=C(\CCOP(=O)(O)O)SC(=O)c1ccccc1)N(C=O)Cc1cnc(C)nc1N	1.28% [at 8.39 µM]
COC(C)(C)CCCC(C)CC=O (stereo not given)	-1.73%
CCOc1ccc(NC(=O)OC(C)C)cc1OCC	0.587%
Oc1ccccc1C=NCc1ccccc1	0.818% [at 42.5 µM]
O[C@@H]1CO[C@H]2[C@@H]1OC[C@@H]2O	-0.152% [at 42.5 µM]

SMILES	activation
CN(C)Cc1ccccc1	-0.0009%
COc1ccccc1N1CCN(CC(O)COc2cc(OC)c(OC)c(OC)c2)CC1 (stereo not given)	-0.367% [at 42.5 µM]
CC(C)[N+](C)(C)CC(O)COc1cccc2ccccc12 (stereo not given)	-0.957% [at 42.5 µM]
Nc1ccn([C@@H]2O[C@H](CO)[C@@H](O)C2(F)F)c(=O)n1	0.15% [at 42.5 µM]
COC(=O)[C@H]1[C@H]2C[C@@H]3c4[nH]c5cc(OC)ccc5c4CCN3C[C@H]2C[C@@H](OC(=O)COc2ccc(OC)cc2)[C@@H]1OC	2.3% [at 42.5 µM]
CCCCCCCCCCCCCCCCCCOCCO	3.72% [at 19 µM]
O=c1c2ccccc2nnn1CCl	0.0109%
CC(=O)c1cccnc1	-0.349%
CC(C)(C)NCCNC(C)(C)C	0.725%
Cc1cccc(C)c1OCC(C)N (stereo not given)	-0.183% [at 42.5 µM]
Clc1cc(Cl)c(-c2c(Cl)c(Cl)cc(Cl)c2Cl)cc1Cl	2.64% [at 42.5 µM]
Cc1cccc(C)c1NC(=O)c1ccc(N)cc1	-0.253% [at 42.5 µM]
C=C(C)C1CCC(C)CC1O (stereo not given)	-1.91%
CCCOC(=O)c1ccc(N)cc1	0.818% [at 42.5 µM]
CCN1CCCC1CN (stereo not given)	-0.0529% [at 42.5 µM]
O=C(OCCN1CCOCC1)c1cccnc1Nc1cccc(C(F)(F)F)c1	7.64% [at 42.5 µM]
O=S1OCCO1	0.699%
O=[N+]([O-])c1ccc(F)c(Cl)c1	0.214%
CCc1cc(Cl)c(OC)c(C(=O)NC[C@@H]2CCCN2CC)c1O	0.138% [at 42.5 µM]
CCCCCCCCCCCCCCC1CO1 (stereo not given)	-0.144%
